# PubChem BioAssay (Tox21)
# Values joined by “and” are separate entries in the source; they are usually repeats but may differ in a detail not shown here. Equal values may be shown once. Records with an inconclusive call do not appear. Where a call stands in place of a potency, no number is given. A structure can be active in one record and inactive in another. Active and inactive are the calls of the source. Unless noted, calls come from the whole dose curve; as a rule, active = well fitted curve in the direction sought with a large enough effect in the repeat runs; inconclusive = weak or mixed curves; inactive = no such curve, though single readings can be large; an effect the other way counts as inactive or inconclusive.
# Assays:
# [1] = qHTS assay to identify small molecule antagonists of the retinoid-related orphan receptor gamma (ROR-gamma) signaling pathway - cell viability counter screen (AID 1159520); note: nearly all actives have a fitted effect of over 50% in size; note: potency is the fitted concentration of half-maximal effect
# In short: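 Tet-on ROR gamma CHO cells (1,000/well) were plated 4 hr, given compounds in DMSO for 2 hr at 37 C, then induced with 1 uM final doxycycline for 16 hr. Viability was read as ATP by CellTiter-Glo luminescence after 30 min.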
# [2] = molecular target: Nuclear receptor ROR-gamma (Homo sapiens) (UniProt P51449); assay: qHTS assay to identify small molecule antagonists of the retinoid-related orphan receptor gamma (ROR-gamma) signaling pathway (AID 1159521; note: nearly all actives have a fitted effect of over 50% in size; note: potency is the fitted concentration of half-maximal effect;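 for activity change, negative = inhibition: CHO cells with doxycycline inducible ROR-gamma driving an RORE luciferase reporter; top concentration of the series differs between compounds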)
# In short: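 RORγ antagonism is scored from reduced reporter luminescence in Tet-on CHO cells. Induction used 1 uM final doxycycline hyclate for 16 h at 37 C, following a 2 h compound exposure.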
# [3] = qHTS assay to identify small molecule agonists of the AP-1 signaling pathway - cell viability counter screen (AID 1159525; calls by dose curve; note: nearly all actives have a fitted effect of over 55% in size; note: potency is the fitted concentration of half-maximal effect)
# In short: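 ME-180 AP-1-bla, 2500 cells/well, Opti-MEM + 0.5% dialyzed FBS; overnight 37 °C; cpd 15-pt titration, 5 h 37 °C; CellTiter-Glo 30 min RT; luminescence read; normalised to TOAB and DMSO controls.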
# [4] = qHTS assay to identify small molecule agonists of the AP-1 signaling pathway (AID 1159526; calls by dose curve)
# [5] = qHTS assay to identify small molecule agonists of the RXR signaling pathway - cell viability counter screen (AID 1159529); note: nearly all actives have a fitted effect of over 50% in size; note: potency is the fitted concentration of half-maximal effect; for activity change, negative = cytotoxicity: series mostly up to about 77 µM
# In short: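 Cell viability is measured by CellTiter-Glo luminescence, 30 min at room temperature, in wells already read for beta-lactamase. Engineered HEK 293T cells (RXR-alpha-UAS-bla) are dosed 16 hr at 37 C. Tetraoctyl ammonium bromide serves as positive control.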
# [6] = qHTS assay to identify small molecule antagonists of the retinoid acid receptor (RAR) signaling pathway - cell viability counter screen (AID 1159551); note: nearly all actives have a fitted effect of over 35% in size
# In short: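 Following overnight attachment, C3RL4 reporter cells received DMSO-dissolved compounds and then retinol (1 uM final). Six hours later at 37 C, ATP content was measured by CellTiter-Glo luminescence.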
# [7] = qHTS assay to identify small molecule antagonists of the retinoic acid receptor (RAR) signaling pathway (AID 1159552; note: nearly all actives have a fitted effect of over 50% in size)
# In short: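 Quantitative HTS in C3RL4 RARE-luciferase reporter cells. Compounds were added with 1 uM (final) retinol; luminescence was read after 6 hr.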
# [8] = qHTS assay to identify small molecule antagonists of the estrogen related receptor (ERR) signaling pathway from Tox21 library - cell viability counter screen (AID 1224834); note: nearly all actives have a fitted effect of over 30% in size; note: potency is the fitted concentration of half-maximal effect
# In short: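 Viability readout (CellTiter-Fluor fluorescence, 30 min at 37 C) multiplexed with the ERR assay; cells treated 17.5 h at 37 C with compounds delivered in DMSO.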
# [9] = molecular target: Retinoic acid receptor RXR-alpha (Homo sapiens) (UniProt P19793); assay: qHTS assay to identify small molecule agonists of the RXR signaling pathway (AID 1159527; calls by dose curve; note: nearly all actives have a fitted effect of over 35% in size)
# Retinoic acid receptor RXR-alpha (Homo sapiens), sequence (P19793 whole entry, looked up): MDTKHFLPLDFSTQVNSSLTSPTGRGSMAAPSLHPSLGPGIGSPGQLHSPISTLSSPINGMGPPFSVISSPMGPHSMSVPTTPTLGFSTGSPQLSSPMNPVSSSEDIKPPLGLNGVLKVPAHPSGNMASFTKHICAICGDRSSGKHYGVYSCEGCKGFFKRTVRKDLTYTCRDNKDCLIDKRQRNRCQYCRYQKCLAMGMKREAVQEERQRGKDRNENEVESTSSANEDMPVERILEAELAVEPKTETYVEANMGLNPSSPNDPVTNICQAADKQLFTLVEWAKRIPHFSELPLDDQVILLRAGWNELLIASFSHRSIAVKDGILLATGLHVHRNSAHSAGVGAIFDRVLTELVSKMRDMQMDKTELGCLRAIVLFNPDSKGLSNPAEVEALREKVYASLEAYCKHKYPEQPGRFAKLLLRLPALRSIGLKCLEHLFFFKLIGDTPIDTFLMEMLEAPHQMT
# In short: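 qHTS of the Tox21 10K library in GeneBLAzer RXR-alpha HEK 293T cells carrying a beta-lactamase reporter […]; 16 hr treatment, 9-cis retinoic acid as agonist control, FRET read-out.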
# [10] = qHTS assay to identify small molecule agonists of the vitamin D receptor (VDR) signaling pathway - cell viability counter screen (AID 743224); note: nearly all actives have a fitted effect of over 50% in size; note: potency is the fitted concentration of half-maximal effect; for activity change, negative = cytotoxicity: series mostly up to about 63 µM
# In short: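 VDR-bla cell line, quantitative HTS format; 16 h compound incubation (37C, 5% CO2); ATP-based CellTiter-Glo luminescence measured in the reporter assay wells.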
# [11] = qHTS assay to identify small molecule antagonists of the vitamin D receptor (VDR) signaling pathway - cell viability counter screen (AID 743225); note: nearly all actives have a fitted effect of over 50% in size; note: potency is the fitted concentration of half-maximal effect
# In short: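 Cells (VDR-UAS-bla HEK 293T) are plated, rested 4 h at 37C, dosed with compound and 3 nM final 1-alpha,25-dihydroxy vitamin D3, and incubated 16 h. Viability is taken from CellTiter-Glo luminescence in the reporter wells.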
# [12] = qHTS assay to identify small molecule agonists of the retinoic acid receptor (RAR) signaling pathway (AID 1159553); note: potency is the fitted concentration of half-maximal effect
# In short: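 Cell line C3RL4, RARE luciferase reporter. Treatment: compounds in DMSO, 6 hr, 37 C, 5% CO2, after overnight plating. Detection: luminescence, 30 min RT after reagent.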
compound,measurement,setting,value
C[Si](C)O[Si](C)C,Potency,[1],inactive
same,Potency,[2],inactive
same,Potency,[3],inactive
same,Potency,[4],inactive
same,Potency,[5],inactive
same,Potency,[6],inactive
same,Potency,[7],inactive
same,Potency,[8],inactive
COc1nccnc1CC(C)C,Potency,[1],inactive
same,Potency,[2],inactive
same,Potency,[3],inactive
same,Potency,[4],inactive
same,Potency,[5],inactive
same,Potency,[6],inactive
same,Potency,[7],inactive
same,Potency,[8],inactive
CC(C)=CC1CC(C)CCO1 (stereo not given),Potency,[1],inactive
same,Potency,[2],inactive
same,Potency,[3],inactive
same,Potency,[4],inactive
same,Potency,[5],inactive
same,Potency,[6],inactive
same,Potency,[7],inactive
same,Potency,[8],inactive
CC(=O)O[C@@H]1C[C@@H]2CC[C@@]1(C)C2(C)C,Potency,[1],inactive
same,Potency,[2],inactive
same,Potency,[3],inactive
same,Potency,[4],inactive
same,Potency,[9],inactive
same,Potency,[5],inactive
same,Potency,[7],inactive
c1ccc2c(c1)CCC2,Potency,[1],inactive
same,Potency,[2],inactive
same,Potency,[3],inactive
same,Potency,[4],inactive
same,Potency,[9],inactive
same,Potency,[5],inactive
same,Potency,[6],inactive
same,Potency,[7],inactive
same,Potency,[8],inactive
C=CC(C)C#N (stereo not given),Potency,[1],inactive
same,Potency,[2],inactive
same,Potency,[3],inactive
same,Potency,[4],inactive
same,Potency,[9],inactive
same,Potency,[5],inactive
same,Potency,[6],inactive
same,Potency,[7],inactive
same,Potency,[8],inactive
O=CC1CC1,Potency,[1],inactive
same,Potency,[2],inactive
same,Potency,[3],inactive
same,Potency,[4],inactive
same,Potency,[9],inactive
same,Potency,[5],inactive
same,Potency,[7],inactive
same,Potency,[8],inactive
CCCCCCCCC(C)=O,Potency,[1],inactive
same,Potency,[2],inactive
same,Potency,[3],inactive
same,Potency,[4],inactive
same,Potency,[5],inactive
same,Potency,[6],inactive
same,Potency,[7],inactive
same,Potency,[8],inactive
CC(C)c1ccccc1N,Potency,[1],inactive
same,Potency,[2],inactive
same,Potency,[3],inactive
same,Potency,[4],inactive
same,Potency,[5],inactive
same,Potency,[6],inactive
same,Potency,[7],inactive
same,Potency,[8],inactive
CC1(C)C(=O)N(CO)C(=O)N1CO,Potency,[1],inactive
same,Potency,[2],inactive
same,Potency,[3],inactive
same,Potency,[4],inactive
same,Potency,[5],inactive
same,Potency,[6],inactive
same,Potency,[7],inactive
same,Potency,[8],inactive
C=CC(=C)CC/C=C(\C)CCC=C(C)C,"activity, negative = cytotoxicity",[1],3.07% [at 19 µM] (inactive)
same,"activity change, negative = inhibition",[2],0.326% [at 19 µM] (inactive)
same,"viability change, negative = cytotoxic",[3],2.62% [at 15.8 µM] (inactive)
same,activation,[4],-1.16% [at 15.8 µM] (inactive)
same,activation,[9],-18.2% [at 15.8 µM] (inactive)
same,"activity change, negative = cytotoxicity",[5],-8.98% [at 15.8 µM] (inactive)
same,"activity change, negative = cytotoxicity",[6],-0.128% [at 19 µM] (inactive)
same,"viability change, negative = cytotoxic",[8],0.736% [at 19 µM] (inactive)
CN(C)CCN1CCOCC1,Potency,[2],inactive
same,Potency,[3],inactive
same,Potency,[4],inactive
same,Potency,[5],inactive
same,Potency,[6],inactive
same,Potency,[7],inactive
same,Potency,[8],inactive
CCCCCCCCCCCCOC(=O)c1cc(O)c(O)c(O)c1,Potency,[10],27.4 µM (active) and 21.9 µM (active)
same,Potency,[11],43.5 µM (active) and 24.5 µM (active)
same,Potency,[1],2.42 µM (active) and 4.86 µM (active)
same,Potency,[2],2.16 µM (active) and 2.17 µM (active)
same,Potency,[3],43.5 µM (active) and 38.9 µM (active)
same,Potency,[5],27.4 µM (active) and 34.7 µM (active)
same,Potency,[7],inactive
same,Potency,[12],172 nM (active) and 386 nM (active)
same,Potency,[8],60.9 µM (active) and 27.3 µM (active)
O=Cc1ccc(F)cc1,Potency,[10],inactive
same,Potency,[11],inactive
same,Potency,[1],inactive
same,Potency,[2],inactive
same,Potency,[3],inactive
same,Potency,[4],inactive
same,Potency,[5],inactive
same,Potency,[8],inactive
Cc1cccc(Br)c1,Potency,[10],inactive
same,Potency,[11],inactive
same,Potency,[1],inactive
same,Potency,[5],55.3 µM (active)
same,Potency,[6],inactive
same,Potency,[7],inactive
CC1CNCC(C)O1 (stereo not given),Potency,[2],inactive
same,Potency,[3],inactive
same,Potency,[4],inactive
same,Potency,[9],inactive
same,Potency,[5],inactive
same,Potency,[6],inactive
same,Potency,[7],inactive
same,Potency,[8],inactive
CCCCCCC(C)Nc1ccc(Nc2ccccc2)cc1 (stereo not given),Potency,[10],38.9 µM (active)
same,Potency,[11],43.6 µM (active)
same,Potency,[3],49 µM (active)
same,Potency,[6],inactive
same,Potency,[12],inactive
c1cc[nH]c1,Potency,[2],inactive
same,Potency,[3],inactive
same,Potency,[4],inactive
same,Potency,[9],inactive
same,Potency,[5],inactive
same,Potency,[6],inactive
same,Potency,[7],inactive
same,Potency,[8],inactive
CCC(C)c1ccccc1 (stereo not given),Potency,[2],inactive
same,Potency,[3],inactive
same,Potency,[4],inactive
same,Potency,[5],inactive
same,Potency,[6],inactive
same,Potency,[7],inactive
same,Potency,[8],inactive
c1ccc(Nc2cccc3ccccc23)cc1,Potency,[10],55.7 µM (active) and inactive
same,Potency,[11],inactive
same,Potency,[2],inactive
same,Potency,[3],31.3 µM (active) and 49 µM (active)
same,Potency,[9],inactive
same,Potency,[5],24.9 µM (active)
same,Potency,[7],inactive
same,Potency,[12],inactive
same,Potency,[8],inactive
CCCCN(C)C,Potency,[2],inactive
same,Potency,[3],inactive
same,Potency,[4],inactive
same,Potency,[5],inactive
same,Potency,[7],inactive
same,Potency,[8],inactive
Cc1cccc(N(C)C)c1,Potency,[2],inactive
same,Potency,[3],inactive
same,Potency,[4],inactive
same,Potency,[9],inactive
same,Potency,[5],inactive
same,Potency,[6],inactive
same,Potency,[7],inactive
same,Potency,[8],inactive
